# Results: ChEMBL document CHEMBL4513216, “Probing the Open Global Health Chemical Diversity Library for Multistage-Active Starting Points for Next-Generation Antimalarials” (ACS Infect Dis, 2020)
# The whole screen tested about 69,000 compounds, of which about 8,600 (12%) showed an effect of 50% or more. The full list was thinned out, with strong results kept by preference.
# Tested on: Plasmodium berghei
# Assay: Screen against P. berghei liver stage (PbLuc), transformed with Luciferase, at 10uM
# Format: functional, HepG2
# Details: tested at 10 uM
row,SMILES,INHIBITION [%]
1,CCC1CCCCCN1C(=O)c1ccc(N2CCC(O)CC2)cc1 (centres undefined),-45.2
2,Cc1nn(-c2ccc(C(=O)O)cc2)c2c1C(C(F)(F)F)SCC(=O)N2 (centres undefined),-14.3
3,CN(C)C[C@H]1OC[C@@H]2CCN(S(=O)(=O)c3cccs3)C[C@@H]21,38.7
4,O=C(NC1CCCN(c2ccccc2Cl)C1)c1nc(=O)[nH][nH]1 (centres undefined),-6.05
5,CN(C)CCN1CCN(Cc2cccc(C#N)c2)Cc2cccnc21,-4.32
6,Cc1cc(C(=O)Nc2ccc3c(ccn3CCN3CCOCC3)c2)on1,12.8
7,O=C(Nc1ccc2c(c1)C(=O)NC2=O)c1ccc(Cl)s1,-93.6
8,O=C(CCn1ncc2ccccc21)N1CCCC(Cc2cccnc2)C1 (centres undefined),53
9,Cc1ccccc1N1CCN(c2nc(N(C)C)nc3c2CCNC3)CC1,88.5
10,CN(Cc1nc(CS(C)(=O)=O)no1)c1ccccc1,19.7
11,O=C(c1ccoc1)N(Cc1cccnc1)C1CC1,17.1
12,CCc1ncc2c(n1)CN(Cc1cnc(C)cn1)CC2,25.2
13,Cc1ccc2c(n1)N(Cc1csc(C)n1)CCN(C1CCOC1)C2 (centres undefined),28.2
14,Cc1ccc(C(=O)NCCNCC2CNc3ccnn3C2)cc1 (centres undefined),7.67
15,CC(C)CN1C[C@@H]2C(=O)N(C)C3(CCN(C(=O)C(C)C)CC3)[C@@H]2C1,-40.5
16,N#Cc1ccc(CN2CCN(C(=O)c3cc(C4CC4)[nH]n3)CC2)cc1,84.2
17,COc1cccc(OC)c1CN1CC(=O)N(c2ccc(C)cc2)CC1C (centres undefined),76.8
18,NCCC(=O)N1CCC2(CC1)CN(C(=O)Cc1cccc(Cl)c1)CCO2,-4.76
19,Cc1ccc(NC2CCN(C(=O)CCOCC(F)(F)F)CC2)nn1,33.3
20,c1cncc(-c2nccc(CN3CCC(N4CCCCC4)CC3)n2)c1,17.1
21,Cc1c(NCc2ccccc2C#N)cccc1-n1cnnn1,62.4
22,CCCn1nc(C(=O)NC2(c3ccc(Cl)cc3)CCCC2)ccc1=O,-51.3
23,CO[C@@H]1CCN(Cc2cnn(C)c2)[C@@H]2CN(Cc3cccnc3)C[C@@H]21,5.96

row,SMILES,INHIBITION [%]
1,Cc1nn(C)c(C)c1NC(=O)CN1CCN(c2nccs2)C(C)C1 (centres undefined),21.6
2,COc1ccccc1CNC(=O)C(C)N1CC(n2nc(C)cc2C)C1 (centres undefined),6.27
3,COCc1ncc(CN(CCN(C)C)Cc2ccc(C)s2)cn1,38.7
4,Cn1cccc1C(O)CNC(=O)c1ccc(C(F)(F)F)cc1 (centres undefined),-118
5,O=C(CN1CCCC(c2ccn[nH]2)C1)Nc1nncs1 (centres undefined),56.3
6,COc1cccc(S(=O)(=O)N2C[C@H](OC)[C@]3(CCCO3)C2)c1,28.5
7,COc1cccc(S(=O)(=O)CCN2CCCC2c2ccc[nH]2)c1 (centres undefined),32.3
8,Cc1nnc(NC(=O)C(C)n2ncc(Br)c2C)s1 (centres undefined),50.2
9,CCCc1ccc(C(C)Nc2ncnc3c2CCNC3)cc1 (centres undefined),74.7
10,Cc1cccc2c1nc1n2[C@@H](CNC(=O)NC(C)C)COC1,11.6
11,COc1ccccc1NC(=O)C1(c2ccccc2)CCOCC1,6.26
12,CC(C)C(O)C1(CNC(=O)Nc2ccc(CN3CCOC3=O)cc2)CC1 (centres undefined),65.3
13,Cc1ccc(C(=O)Nc2c(C(=O)N(C)C)nn(C)c2C)cc1,-10.6
14,COc1cc(CNC(=O)COC2CCCCC2)ccc1O,26.5
15,CC(=O)N(C)C1CCCc2nc(C)sc21 (centres undefined),3.03
16,CC(=O)N(CCc1ccccc1)CC(=O)Nc1ccccc1C#N,45.8
17,COCCN1C[C@H]2CC[C@@]3(N=C(C)N(CC4CC4)C3=O)[C@H]2C1,-26.5
18,O=C(CCN1CCCCO1)N1CC[C@H](O)[C@@H](O)C1,28.7
19,CCn1ncc(Cn2cc(Cl)c(N)n2)c1C,51.5
20,CCOCC1CN(S(=O)(=O)c2cccc(C)c2)Cc2nccn2C1 (centres undefined),13.1
21,O=C(O)CSc1nc(-c2ccc3c(c2)CCC3)n[nH]1,11.4
22,CCOCCc1nc(CCc2ccccc2)n[nH]1,26.7
23,CCc1ccc(C2COCCN2C(=O)Nc2cc(C)on2)o1 (centres undefined),-107

row,SMILES,INHIBITION [%]
1,Cn1cnnc1C1CCCN(C(=O)c2cc(-c3ccccc3)on2)C1 (centres undefined),60
2,CCC(=O)N1CCC2(COCc3cnc(N4CCOCC4)nc32)C1 (centres undefined),57.9
3,O=C(NCC1CC1)C1=NOC2(CCN(S(=O)(=O)Cc3ccccc3)C2)C1 (centres undefined),22.5
4,O=C(c1cc[nH]n1)N1CCCC(c2cccc(-n3ccnc3)n2)C1 (centres undefined),14.4
5,COc1ccc(-c2n[nH]cc2CN(C)Cc2nccn2C)c(F)c1,51.5
6,Cc1ncnc(N2CCCN(c3nc4ccccc4s3)CC2)c1C,89.6
7,CCOCC1CN(C(=O)c2cnoc2C)Cc2cn(C)nc21 (centres undefined),51.2
8,CSCCC(NC(=O)C1CC1)C(=O)N(C)Cc1ccsc1 (centres undefined),42.6
9,CN(Cc1cccc(F)c1)S(=O)(=O)N1CCOCC1,-26.1
10,COCCCC(=O)NS(=O)(=O)c1ccc2c(c1)OCCCO2,38.6
11,COc1ccc(CNc2nc(C3CC3)no2)cc1OC,25.6
12,Cn1cc(CCC(=O)NCc2ccccc2OC(C)(C)C)cn1,-1.3
13,COc1ccc(N2CCC(N3CCOC(C(F)(F)F)C3)CC2)cc1 (centres undefined),-25.2
14,Cc1cnn(CC2CCCN2C(=O)c2n[nH]c(=O)c3ccccc23)c1 (centres undefined),-4.16
15,CN(CC(=O)N1CCN(CC(C)(C)O)CC1)c1ccc(Cl)cn1,25
16,CCC(NC(=O)CC1CCN(CC)CC1)c1cn2cccnc2n1 (centres undefined),-15.3
17,CC(C)O[C@H]1CN(Cc2cnc3c(-c4ccccc4)cnn3c2)C[C@@H]1O,8.74
18,Cc1noc(C2CCN(C(=O)c3cc(Cl)c(Cl)n3C)CC2)n1,16.6
19,Cc1nn(CC(C)C)c(N(C)C)c1CNCCC(=O)NC(C)C,13
20,CC(C)(C)C1SCC(=O)Nc2c1c(O)nn2C1CCCCC1 (centres undefined),37.4
21,CCOc1ccccc1OC1CCN(C(=O)c2cnsn2)CC1,21.5
22,CN1CCCNC(=O)C12CCN(C(=O)c1ccc3[nH]cnc3c1)CC2,20.2
23,CCNC(=O)[C@@H]1C[C@H](NC(=O)c2cncnc2C)CN1Cc1ccsc1,22.6
